# Measurements from PubChem BioAssay (NCI).
# About 83,000 compounds went through this panel and 20% of them were active in at least one assay; those are over-represented in the sample as a whole.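 Growth was measured after 48 h exposure to one concentration of compound in 96-well plates. Values under 10 count as active.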 Activity calls are given as the source filed them.
# Test system: ACHN renal
# Experiment: NCI-60 one-dose screen, 48 h (100 = growth as untreated, 0 = no growth, -100 = all killed)
# Settings: 10 µM unless noted
row,SMILES,growth
1,NS(=O)(=O)c1ccc(Nc2nc(N/N=C/c3ccc(F)cc3)nc(Nc3ccccc3)n2)cc1,80.8% (inactive)
2,COc1ccc(-c2cc(-c3ccc(Cl)cc3)nc3nc(N)nn23)cc1,96.3% (inactive)
3,COc1ccc(Cn2cc3c(c2-c2cc(OC)c(OC)c(OC)c2)CCCc2cnoc2-3)cc1,36.3% (inactive)
4,CN(c1ccc(F)cc1)S(=O)(=O)c1ccc(-c2cnc(C3CC3)o2)cc1,43% (inactive)
5,COC[C@]12CC[C@@H](C)[C@H](C)[C@H]1C1=CC[C@@H]3[C@@]4(C)CCCNC(C)(C)[C@@H]4CC[C@@]3(C)[C@]1(C)CC2,30.7% (inactive)
6,C=C(C)[C@@H]1CC[C@]2(C(=O)ON)CC[C@]3(C)[C@H](CC[C@@H]4[C@@]5(C)C/C(=C/c6ccc(Br)cc6)C(=O)C(C)(C)[C@@H]5CC[C@]43C)[C@@H]12,76% (inactive)
7,CN(c1ccc(Br)cc1)S(=O)(=O)c1ccc(-c2cnc(C3CC3)o2)cc1,38.9% (inactive)
8,CCCCCCNC(=O)Oc1ccc(/C(=C(\C)c2ccc(Cl)cc2)c2ccc(OCCN(C)C)cc2)cc1,71.5% (inactive)
9,C=C(C)[C@@H]1CC[C@]2(COS(C)(=O)=O)CC[C@]3(C)[C@H](CC[C@@H]4[C@@]5(C)CCCNC(C)(C)[C@@H]5CC[C@]43C)[C@@H]12,99.2% (inactive)
10,O=C(NNc1nc2cc(F)ccc2n2cncc12)c1cnccn1,9.12% (active)
11,CN1CCN(c2ccc3c(C(N)=O)c(NC(=O)c4ccc(C(C)(C)C)cc4)sc3c2)CC1,96.4% (inactive)
12,NC(=O)C(=Cc1ccc(Cl)cc1)C(N)=O,59.4% (inactive)
13,CCN1C(=O)N(CC)C2SC(N/N=C/C=C/c3ccccc3OC)=NC21 (centres undefined),29.9% (inactive)
14,CC(=O)C1=NN(c2ccc(Cl)cc2)C(=O)CN1C,99.4% (inactive)
15,CCOC(=O)c1c(NCC(=O)Nc2ccc(Br)cc2)sc2c1CCCC2,14.8% (inactive)
16,CN1CCN(c2ccc3c(c2)nc(NNC(=O)c2ccncn2)c2cccn23)CC1,12.5% (inactive)
17,CCOc1c(C#N)c(Nc2ccc(S(N)(=O)=O)cc2)c(C#N)c2nnc(C)n12,90.2% (inactive)

row,SMILES,growth
1,O=c1[nH]c(CNc2ccc(NCc3c(-c4ccccc4)no[n+]3[O-])cc2)nc2c1cnn2-c1ccccc1,70.4% (inactive)
2,C#CCOc1ccc(C(Nc2ccc(Cl)cc2)c2nnnn2C2CCCCC2)cc1 (centres undefined),96.2% (inactive)
3,COc1cc(/C=N/Nc2ccnc3cc(Cl)ccc23)cc(OC)c1O,-98.2% (active)
4,COc1cc(C(=O)C[n+]2ccc3ccccc3c2)cc(OC)c1OC,106% (inactive)
5,Cc1ccc(NC(=O)c2ccc(CN3CCN(C)CC3)c(I)c2)cc1Oc1ccc(-c2[nH]nc3ncnc(N)c23)cc1,76.9% (inactive)
6,COc1ccc(Cn2cc3c(c2-c2ccccc2)CCCc2cnoc2-3)cc1,58.9% (inactive)
7,N#Cc1c(NC(=O)c2ccc(F)c(Cl)c2)sc2c1CCC(=O)C2,-98.8% (active)
8,c1ccc(-c2c(-c3ccccc3)[n+](Cc3ccc4ccccc4c3)c(-c3ccccc3)n2Cc2ccc3ccccc3c2)cc1,-95.5% (active)
9,CCOC(=O)C1=C(C)N=C2Sc3ccccc3N2C1c1ccccc1 (centres undefined),88% (inactive)
10,CCn1c2ccc(/C=N/NS(=O)(=O)CCN(C)C)cc2c2cc(/C=N/NS(=O)(=O)CCN(C)C)ccc21,97% (inactive)
11,Cn1cc2c(c1)-c1c(sc3nc(-c4ccc(NC(=O)Nc5cc(C(C)(C)C)on5)cc4)cn13)CC2,42.1% (inactive)
12,CCOC(=O)c1c(NC(=O)c2ccc(C(C)(C)C)cc2)sc2cc(OCCN3CCCCC3)ccc12,93% (inactive)
13,COc1ccccc1/C=C/C=N/NC1=NC2C(S1)N(C)C(=O)N2c1ccccc1 (centres undefined),24.7% (inactive)
14,CC1(C)CC[C@]2(C(=O)O)CC[C@]3(C)C(=CCC4[C@@]5(C)C[C@@H](O)[C@@H]6OC(c7cccc([N+](=O)[O-])c7)OC[C@@]6(C)C5CC[C@]43C)C2C1 (some centres undefined),39.4% (inactive)
15,CN(C)c1ncc(/C=C2\SC(=S)N(Cc3ccccc3Cl)C2=O)s1,76.2% (inactive)
16,O=C(/C=C1\C=CN(CCCCO)c2ccccc21)n1ccc2ccccc21,93.7% (inactive)
17,C#C[C@]1(O)CC[C@H]2[C@@H]3CC=C4c5sc(Nc6nc(C)cc(OC)n6)nc5CC[C@]4(C)[C@H]3CC[C@@]21C,49.2% (inactive)
